Screening data deposited in PubChem by National Center for Advancing Translational Sciences (NCATS).
Shown are actives, neighbours in structure and some others; about 19% of the full set was active somewhere.
KB-3-1 tox: KB-3-1 parental cell cytotoxicity; KB-3-1 viability, CellTiter-Glo ATP luminescence, 72 h; Potency, µM (series often up to 46.1 µM), usual class: cytotoxic; 400,000 tested, 1.4% active; AID 1347075; further: nearly all actives have a fitted effect of over 60% in size
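Multi-concentration cytotoxicity screen in KB-3-1 cells grown in DMEM lacking phenol red with 10% FBS. After 72 h at 37 °C with compound, ATP-dependent luminescence was recorded.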
DT40 TDP1 no CPT: qHTS for Inhibitors of human tyrosyl-DNA phosphodiesterase 1 (TDP1): qHTS in cells in absence of CPT; DT40 Tdp1-/- hTDP1 cells, no CPT, ATP luminescence, 48 h; Potency, µM (series often up to 46.2 µM), for the others: top-dose activity change, negative = growth inhibition, actives largely listed as inhibitors; 420,000 tested, 15% active; AID 686978, 2013; further: nearly all actives have a fitted effect of over 55% in size
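Seeded 400 DT40-hTDP1 cells/well (vehicle DMSO, no 20 nM CPT); pinned compounds; ≥48 hr at 37 °C; CellTiter-Glo luminescence as viability measure.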
KB-V1 MDR tox: KB-V1 MDR subline cytotoxicity; KB-V1 MDR cells viability, CellTiter-Glo, 72 h; AID 1347076; Potency, µM (series often up to 46.1 µM), most hits filed as cytotoxic; 400,000 tested, 3.4% active; further: nearly all actives have a fitted effect of over 60% in size
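Following 72 h at 37 degrees C with compound, KB-V1 cell viability was read by CellTiter-Glo luminescence, medium being phenol-red-free DMEM plus 10% FBS; concentration-response parameters came from normalized, curve-fitted qHTS data.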
HT1080 IDH1KD tx: HT-1080 IDH1 knockdown cell toxicity (counter line). Potency, µM (top dose mostly 46.1 µM), for the others: at the highest dose activity, negative = toxicity, hits mostly cytotoxic. AID 686971. 360,000 tested, 2% active. HT-1080 IDH1 knockdown viability, ATP luminescence, 48 h;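 further: 0% = DMSO wells and -100% = cell-free medium wells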
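Luminescent ATP read-out (CellTiter-Glo, 10 min at room temperature) after 48 h compound exposure at 37 °C gave viability of IDH1-knockdown HT-1080 cells. Activity was normalised to DMSO and cell-free wells, then fitted as concentration-response curves.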
DT40 TDP1 CPT: growth inhibition of DT40 Tdp1-/-;hTDP1 cells with camptothecin (screen for TDP1 inhibitors); chicken DT40 Tdp1-/-;hTDP1 cells + 20 nM CPT, ATP luminescence, 48 h; 420,000 tested, 12% active; AID 686979; Potency, µM (titrated, usually from 46.2 µM), inactives show top-dose activity change, negative = growth inhibition, usual class: inhibitors; further: nearly all actives have a fitted effect of over 55% in size
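Chicken DT40 Tdp1-/- cells complemented with human TDP1, 400 cells/well, exposed to compounds plus 20 nM camptothecin for at least 48 h at 37 C; viability read as ATP content by CellTiter-Glo luminescence.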
HT1080-NT tox: kills 2HG-producing HT-1080-NT fibrosarcoma cells; HT-1080-NT fibrosarcoma viability, CellTiter-Glo ATP luminescence, 48 h; Potency, µM (titrated, usually from 46.1 µM), for inactives: top-dose activity, negative = less viability, usual class: cytotoxic; 360,000 tested, 1.6% active;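 further: NT is the 2HG producing partner of a matched IDH1 knockdown line; 0% = DMSO-treated cells and -100% = media-only wells without cells; nearly all actives have a fitted effect of over 55% in size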
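Toxicity toward the 2HG-producing NT line was scored as %Activity, normalised to DMSO and no-cell wells, from CellTiter-Glo luminescence after 48 hours' treatment.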
Active calls of the source: *; i = inactive; ? = inconclusive; · = not tested or not shown; [ ] = remark or other dose. The call rests on the fitted dose curve; in most records, active means well fitted curve in the direction sought with a large enough effect; inconclusive means small, poorly fitted or top-dose-only effect, or another doubt; inactive means no such curve, though single readings can be large; an effect the other way counts as inactive or inconclusive. Unless noted, on the % scale 0 is the no-effect control and ±100 the full control effect; potency means the concentration at half of the fitted maximal effect.

SMILES | KB-3-1 tox | DT40 TDP1 no CPT | KB-V1 MDR tox | HT1080 IDH1KD tx | DT40 TDP1 CPT | HT1080-NT tox
Cc1ccc(Cc2nc3ccccc3nc2SCC(=O)NCCc2ccccc2)cc1 | i | ? | i | · | ? | ·
CC(=O)c1cccc(-n2c(=O)c3c4c(sc3n(Cc3cccc(C)c3)c2=O)CN(C(C)=O)CC4)c1 | i | 15µM* | i | · | 16µM* | ·
Cc1ccc(C(=O)N2CCN(c3ccccn3)CC2)cc1 | i | -19% | i | 1% | -1% | 19%
O=C(Nc1nc2n(n1)C(c1ccc(F)cc1)C=C(c1ccccc1)N2)c1ccc(Cl)cc1 (stereo not given) | i | 18µM* | i | · | ? | ·
CC(=O)Nc1ccc(Oc2sc(C(=O)c3ccccc3)c(N)c2C#N)cc1 | i | ? | i | 16µM* | ? | ?
Cc1cc(Cl)ccc1OC(C)C(=O)Nc1ccccc1N1CCOCC1 (stereo not given) | i | ? | ? | -16% | ? | 0%
COc1ccc(C(=O)CCC(=O)N2CCN(c3ccccc3)CC2)cc1 | i | ? | i | 10% | 16µM* | 2%
CN(C)C(=O)CCc1ccc2c3c([nH]c2c1)[C@]1(CCC2CCCC2)[C@@H](C(=O)N2CCOCC2)C[C@H](CC(=O)NCC24CC5CC(CC(C5)C2)C4)C(=O)N1CC3 | i | 23µM* | i | 5% | ? | 8%
CC(=O)c1cccc(NC(=O)COc2cc3oc(=O)c(CC(C)O)c(C)c3cc2Cl)c1 (stereo not given) | i | 21µM* | i | 6% | ? | 6%
O=C(CN1CC[n+]2c(-c3cccs3)csc21)c1ccc(-c2ccccc2)cc1 | ? | 8.2µM* | ? | ? | 9.2µM* | ?
CC(NCC(=O)Nc1cc(S(=O)(=O)N2CCOCC2)ccc1Cl)c1ccc(Cl)cc1Cl (stereo not given) | ? | 23µM* | ? | -30% | ? | -3%
CC(C)(C)NC(=O)COC(=O)c1ccccc1OCC(=O)Nc1ccc(Br)cc1 | i | -27% | i | -23% | -3% | -26%
Cc1cc(=O)c2cc(C(=O)Nc3ccc(F)cc3)ccc2[nH]1 | i | -10% | i | · | 0% | ·
CCN(C(=O)c1c(C)oc2ncnc(N3CCCCC3)c12)c1cc(C)ccc1C | i | 18µM* | i | · | ? | ·
Cc1nc2ccccn2c1-c1csc(Nc2ccc(C(=O)O)cc2)n1 | ? | 3.7µM* | ? | 3.3µM* | 2.9µM* | 2.1µM*
Nc1nc(Nc2ccc(Cl)cc2)nc(NCc2ccco2)c1[N+](=O)[O-] | i | ? | 16µM* | 18µM* | ? | ?
Cc1ccc(C(C)n2cc(C(=O)NCc3cccnc3)nn2)cc1 (stereo not given) | i | -26% | 15µM* | 0% | -29% | -9%
Cc1ccc(O)c(N=NC2=C(O)CC(C)(C)CC2=O)c1 | ? | 8.2µM* | ? | ? | 15µM* | -21%
COc1cccc(C2CN(c3ccc(F)cc3F)N=C2c2cccs2)c1OC (stereo not given) | i | ? | i | -3% | 16µM* | -12%
COc1ccc(OC)c(CNC(=O)Cc2ccc(NC(=O)N3CCCCc4ccccc43)cc2)c1 | i | 9.2µM* | i | · | 12µM* | ·
CCOc1ccccc1NC(=O)c1cccc(NC(=O)c2ccco2)c1 | 2.6µM* | 1.6µM* | ? | 2.3µM* | 1.5µM* | ?
COC(=O)c1[nH]c2ccccc2c1NC(=O)CN1CCN(c2cccc(OC)c2)C(C)C1 (stereo not given) | 18µM* | 18µM* | ? | ? | 23µM* | -19%
COc1cc(CCCN2C(=S)NC[C@H]2Cc2ccc(O)cc2)cc(OC)c1OC | i | 15µM* | i | 0% | ? | 9%
CC1(C)Cc2ccccc2-c2nnc(SCC(=O)Nc3nc4ccccc4s3)n21 | ? | ? | 3.3µM* | 5% | ? | 1%
CCOC1=C2CN(S(=O)(=O)c3ccccc3)[C@H](c3ccccc3)C[C@H]2n2c(=O)n(-c3ccccc3)c(=O)n2C1 | i | 4% | i | ? | 3% | 17%
SMILES | KB-3-1 tox | DT40 TDP1 no CPT | KB-V1 MDR tox | HT1080 IDH1KD tx | DT40 TDP1 CPT | HT1080-NT tox
CCOc1ccc(NC(=O)c2cnc(N3CCCC3)nc2C)cc1 | i | ? | i | · | -9% | ·
NC(=O)c1cc2ccc(O)cc2oc1=NCc1ccccc1 | i | ? | i | ? | 18µM* | -1%[9.24 µM]
O=C(NC(C(=O)c1ccccc1)N1CCCCCC1)c1ccco1 (stereo not given) | i | 21µM* | i | 15% | 23µM* | 13%
O=C(NC1CCCCC1)c1sc(N2CCOCC2)nc1-c1ccccc1 | i | ? | i | 14% | ? | 15%
Cc1ccc(-c2nc(S(=O)(=O)c3ccc(C)cc3)c(N3CCCCC3)o2)cc1 | i | 7.3µM* | i | · | 6.5µM* | ·
CC(Sc1nnc2c(n1)[nH]c1ccccc12)C(=O)N(C)C1CCCCC1 (stereo not given) | i | 21µM* | i | -21% | 26µM* | -18%
C(=C\c1ccc2ccccc2n1)/c1ccccc1 | ? | ? | i | ? | ? | ?
C[C@@H]1CN([C@H](C)CO)C(=O)CCCn2cc(nn2)CO[C@H]1CN(C)C(=O)Cc1ccccc1 | i | -14% | i | 3% | -25% | 2%
COc1ccc(S(=O)(=O)N2CCN(c3ccccn3)CC2)c(OC)c1 | i | ? | i | 0% | -20% | 7%
CCN(CC)c1ccc(NC(=O)c2ccc3c(c2)OCO3)cc1 | ? | ? | ? | 21µM* | ? | ?
C=C[C@](C)(CC[C@@]1(C)C(C)CC(OC2OC(C)C(OC3OC(COC(C)=O)C(O)C(O)C3O)C(O)C2O)[C@@]2(C)C(C)=CCCC12)OC1OC(C)C(O[C@@H]2O[C@@H](C)C(O)C(O)[C@H]2O)C(O)C1O (stereo not given in full) | i | 0% | i | 8% | 4% | 6%
Cc1cc([N+](=O)[O-])ccc1NC(c1nnc(-c2ccccc2)o1)c1ccccc1F (stereo not given) | i | -7% | i | · | 8% | ·
COc1ccc(NC(=O)c2cc3ccccc3cc2O)cc1 | i | ? | i | ? | ? | ?
COc1ccc(Nc2nc(C(=O)NCCCN3CCOCC3)cs2)cc1 | i | -2% | ? | 7% | -3% | 10%
Cc1ccc(CN2C(=O)C3(c4ccccc42)N(c2cccc(C(F)(F)F)c2)C(=O)CS3(=O)=O)cc1 (stereo not given) | i | ? | i | · | ? | ·
